Source: PubChem
Sampled rows, rich in hits. Any-hit rate of the full collection: about 7.6%.
SW480 rerep: DNA re-replication induction in SW480 cells. SW480 DNA re-replication, Hoechst DNA content imaging, 48 h. Potency, µM (series often up to 46.1 µM), inactives show at the highest dose re-replication activation, most hits filed as activators. 340,000 compounds, 1.8% hits. AID 624297; note: potency is the fitted concentration of half-maximal effect; % of control where 0% means no effect; nearly all actives have a fitted effect of over 55% in size
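Readout is total intensity of Hoechst-stained nuclei, excited at 405 nm and collected at 500-530 nm. Compound treatment lasted 48 hr at 37 C in 5% CO2 before staining.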
KCNH2 3.1 inh: inhibitors of human KCNH2 3.1 potassium channel isoform. AID 720553. U2OS KCNH2 3.1, thallium flux FluxOr; stronger effect = lower value. 340,000 compounds, 0.95% hits. activity change, % (tested at about 1.8 µM);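 active = maximum activity change below -70%; inconclusive = maximum activity change from -70% to -50%; inactive = maximum activity change above -50%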;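 note: thallium influx rate constant from kinetic fluorescence after stimulation buffer; % is set by controls: 0 for no effect and ±100 for the full control effect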
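Kinetic fluorescence (2 min after stimulation buffer) measures Tl+ influx through KCNH2 3.1 expressed by viral transduction in U2OS cells; the rate constant is normalized against DMSO controls serving as positive and negative references.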
MCF10A rerep: inducers of DNA re-replication in MCF 10A breast cells. MCF 10A DNA re-replication, Hoechst nuclear intensity, 48 h. Potency, µM (series often up to 46.1 µM), for inactives: at the top dose activity, positive = re-replication, usual class: activators. 350,000 compounds, 2.9% hits; note: potency is the fitted concentration of half-maximal effect; % of control where 0% means no effect; nearly all actives have a fitted effect of over 50% in size
hERG WT inh: blocks the wildtype human KCNH2 potassium channel; Q12809; U2OS, BacMam KCNH2, thallium flux FluxOr; stronger effect = lower value; activity change, % at 1.84 µM; 340,000 compounds, 0.37% hits; AID 720551;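 active = maximum activity change below -70%; inconclusive = maximum activity change between -70% and -50%; inactive = maximum activity change above -50%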; note: % is set by controls: 0 for no effect and ±100 for the full control effect
Target sequence (Q12809 whole entry, looked up): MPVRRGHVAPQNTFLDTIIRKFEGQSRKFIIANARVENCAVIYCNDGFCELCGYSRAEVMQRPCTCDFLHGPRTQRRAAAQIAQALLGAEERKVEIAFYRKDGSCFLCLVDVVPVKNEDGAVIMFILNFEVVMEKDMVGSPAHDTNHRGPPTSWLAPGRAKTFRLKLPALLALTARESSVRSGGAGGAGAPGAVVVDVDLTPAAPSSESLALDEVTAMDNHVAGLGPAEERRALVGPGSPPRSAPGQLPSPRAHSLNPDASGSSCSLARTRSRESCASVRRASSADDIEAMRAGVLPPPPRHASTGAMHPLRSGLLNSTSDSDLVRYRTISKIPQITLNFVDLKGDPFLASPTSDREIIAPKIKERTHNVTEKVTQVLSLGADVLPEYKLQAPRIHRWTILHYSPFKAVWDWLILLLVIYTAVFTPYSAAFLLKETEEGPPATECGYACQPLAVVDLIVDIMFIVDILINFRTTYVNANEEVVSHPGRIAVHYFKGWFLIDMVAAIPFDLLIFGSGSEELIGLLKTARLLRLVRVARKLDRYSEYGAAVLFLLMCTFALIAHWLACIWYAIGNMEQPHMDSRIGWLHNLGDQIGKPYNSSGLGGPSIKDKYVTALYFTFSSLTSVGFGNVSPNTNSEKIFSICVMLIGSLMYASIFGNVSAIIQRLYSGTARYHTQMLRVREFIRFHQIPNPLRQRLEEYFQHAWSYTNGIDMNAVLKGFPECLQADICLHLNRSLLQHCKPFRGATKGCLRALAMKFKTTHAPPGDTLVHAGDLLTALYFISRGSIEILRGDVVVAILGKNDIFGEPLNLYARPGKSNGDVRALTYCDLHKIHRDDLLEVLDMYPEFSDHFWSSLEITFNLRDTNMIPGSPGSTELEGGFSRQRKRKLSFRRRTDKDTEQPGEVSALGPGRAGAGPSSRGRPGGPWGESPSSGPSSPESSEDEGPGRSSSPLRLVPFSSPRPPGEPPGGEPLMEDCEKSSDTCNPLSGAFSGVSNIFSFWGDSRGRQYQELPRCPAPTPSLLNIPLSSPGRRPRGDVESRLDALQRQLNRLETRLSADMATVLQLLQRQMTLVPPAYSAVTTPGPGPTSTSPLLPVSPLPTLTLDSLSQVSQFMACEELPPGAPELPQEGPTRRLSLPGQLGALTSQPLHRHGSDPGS
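U2OS cells were transduced with wild-type KCNH2 virus (2.03 x 10^8 / mL) for 4 h at room temperature, then cultured overnight at 37 C. Thallium flux was read with FluxOr dye. Rate constants were normalized to DMSO controls.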
KB-3-1 tox: KB-3-1 parental cell cytotoxicity. KB-3-1 viability, CellTiter-Glo ATP luminescence, 72 h. Potency, µM (highest dose often 46.1 µM), usual class: cytotoxic. 400,000 compounds, 1.4% hits; note: potency is the fitted concentration of half-maximal effect; % is set by controls: 0 for no effect and ±100 for the full control effect; nearly all actives have a fitted effect of over 60% in size
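KB-3-1 parental drug-naive adenocarcinoma cells in DMEM/10% FBS, incubated 72 h at 37 C with pin-transferred compounds across a concentration series. Viability by CellTiter-Glo luminescence; concentration-response curves fitted after normalization.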
KB-V1 MDR tox: kills drug-selected multidrug resistant KB-V1 cells; KB-V1 MDR cells viability, CellTiter-Glo, 72 h; Potency, µM (doses to about 46.1 µM), usual class: cytotoxic; 400,000 compounds, 3.4% hits; note: potency is the fitted concentration of half-maximal effect; % is set by controls: 0 for no effect and ±100 for the full control effect; nearly all actives have a fitted effect of over 60% in size
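Following 72 h at 37 degrees C with compound, KB-V1 cell viability was read by CellTiter-Glo luminescence, medium being phenol-red-free DMEM plus 10% FBS; concentration-response parameters came from normalized, curve-fitted qHTS data.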
The depositor's hits bear a star; i = inactive; u = inconclusive; x = not tested or not shown; [ ] = another dose, or the depositor's remark. Unless noted, calls come from the whole dose curve; as a rule, active = well fitted curve in the direction sought with a large enough effect; inconclusive = small, poorly fitted or top-dose-only effect, or another doubt; inactive = no such curve, though single readings can be large; an effect the other way counts as inactive or inconclusive.

SMILES	SW480 rerep	KCNH2 3.1 inh	MCF10A rerep	hERG WT inh	KB-3-1 tox	KB-V1 MDR tox
COc1ccc(C2=NN(C(=O)COc3ncnc4ccccc34)C(c3ccco3)C2)cc1 (centres undefined)	u	-18.3	16.0%	1.7	i	i
COc1ccc(C(=O)C2=NN(C(C)=O)CC2c2ccco2)cc1 (centres undefined)	4.9%	1.8	-1.0%	-2.5	i	i
COc1cc(/C=C(\C#N)c2ccccn2)ccc1OCc1ccccc1Cl	-2.2%	-4.2	u	-1.8	i	10.3µM*
CC(C)Cc1ccc(C(C)C(=O)Nc2ccccc2O)cc1 (centres undefined)	-70.9%	8.5	12.0%	-1.0	20.6µM*	u
CCOC(=O)CCCCC(=O)c1[nH]c(=O)[nH]c1CSc1nnc2c3ccccc3n(C(C)C)c2n1	-6.4%	7.4	22.8%	1.4	i	14.6µM*
COc1ccc(/C=N/N2CCN(c3ccccc3OC)CC2)cc1OC	-11.3%	-5.2	24.3%	-30.1	i	u
Nc1nc(N2CCN(C/C=C/c3ccccc3)CC2)nc2ccccc12	-1.4%	-47.4	u	-13.9	u	i
COc1cnc(-c2ccccn2)nc1Oc1ccc(Cl)cc1	10.3µM*	-12.0	u	-11.9	i	u
O=C(/C=C/c1ccc(C(F)(F)F)cc1)Nc1cccc([S+](=O)([O-])Nc2ccccc2F)c1	x	x	x	x	i	i
Cc1c(N=Nc2c(-c3ccc([N+](=O)[O-])cc3)[nH]n(C(N)=S)c2=O)cccc1[N+](=O)[O-]	u	2.5	u	-1.1	20.6µM*	16.4µM*
CNS(=O)(=O)c1cn(CC(=O)NCc2cccc(OC)c2)cc1S(=O)(=O)NC	-5.6%	-27.3	-1.2%	-5.7	i	i
CC(=O)/C(=C/N(C)C)C(=O)Nc1ccc(Cl)cc1Cl	u	20.7	18.4µM*	5.8	i	i
COc1ccc2[nH]c(=O)c(C(c3nnnn3C(C)(C)C)N(Cc3ccco3)CC3CCCO3)cc2c1 (centres undefined)	7.31µM*	-11.4	25.5%	7.7	i	i
CC(=O)NC1=C(C#N)C(c2ccccc2)c2c(ccc3ccccc23)O1 (centres undefined)	u	7.6	1.84µM*	1.3	18.4µM*	6.51µM*
CCOC(=O)c1cc(C#N)c(Oc2ccc(F)cc2)nc1-c1ccccc1	-4.0%	x	12.7%	15.0	i	9.2µM*
O=S(=O)(Nc1cccc(C(F)(F)F)c1)c1ccc(-c2cnc(C3CC3)o2)cc1	x	x	x	x	10.3µM*	8.2µM*
CC(=O)Nc1ccc(NC(=O)C(NC(=O)c2ccc(Cl)cc2)C(C)C)cc1 (centres undefined)	x	13.1	x	-1.1	i	i
Cc1cccnc1NC(=O)c1ccc([N+](=O)[O-])o1	u	-6.0	0.2%	-6.4	i	i
Cc1cc(Nc2cccc(F)c2)nc(NCc2ccccc2)n1	u	-31.6	u	4.0	u	8.2µM*
COc1cc(OC)cc(C(=O)NNC(=O)NC2CCCCC2)c1	-12.3%	1.2	16.3%	-8.1	i	i
O=C1C(NS(=O)(=O)c2cccs2)=C(N2CCOCC2)C(=O)c2ccccc21	-6.2%	-5.9	-4.0%	-6.1	i	i
Cc1noc(C)c1CSc1nc2sc(C)c(C)c2c(=O)n1-c1ccccc1	1.2%	-9.1	22.8%	3.5	i	i
COc1ccc(/C=C2\SC(=O)N(CCNC(=O)C3CCN(S(=O)(=O)c4cccs4)CC3)C2=O)cc1	-15.1%	-4.2	-7.0%	0.9	i	14.6µM*
Nc1c(S(=O)(=O)c2cccs2)c2nc3ccccc3nc2n1/N=C/c1cccc(O)c1	u	-4.5	6.51µM*	2.9	u	u
COc1ccc(C(O)P(=O)(OC(C)C)c2ccc(N(C)C)cc2)c(OC)c1 (centres undefined)	-5.9%	-0.2	-10.4%	2.2	i	i
SMILES	SW480 rerep	KCNH2 3.1 inh	MCF10A rerep	hERG WT inh	KB-3-1 tox	KB-V1 MDR tox
COc1ccc(-c2cc(C)no2)cc1S(=O)(=O)N1CCN(c2ccc([N+](=O)[O-])cc2)CC1	3.0%	-105.7*	7.6%	-77.6*	i	i
COC(CN1CCc2c(C)nc3c(C#N)cnn3c21)OC	6.2%	30.2	10.8%	-1.4	i	i
COc1ccc(-c2ccc3ncnc(NCc4ccc(C)o4)c3c2)cc1OC	x	x	x	x	i	u
COc1cccc(C(NC(C)=O)c2ccc3cccnc3c2O)c1 (centres undefined)	0.651µM*	-4.5	u	-81.9*	3.66µM*	i
COc1ccc(NS(=O)(=O)c2c(C(=O)N3CCCCCC3)c(C)n(C)c2C)cc1	u	-73.6*	0.4%	9.0	u	i
CC(C)=CC(=O)N1CCC(N2CCC(C(=O)NCC3CCCO3)CC2)CC1 (centres undefined)	-16.0%	33.0	-2.1%	-4.1	i	i
CCc1ccc2[nH]c(=O)c(CN(Cc3ccccc3OC)Cc3nnnn3Cc3ccco3)cc2c1	u	-0.5	u	-9.7	20.6µM*	u
Cc1sc2ncnc(N3CCC(C(=O)Nc4ccccc4C(C)(C)C)CC3)c2c1C	u	-15.5	18.0%	-4.3	i	u
Cc1ccc(NS(=O)(=O)c2c(C(=O)N3CCCC3)c(C)n(C)c2C)cc1	-4.1%	11.4	-1.6%	4.4	i	i
CC12CCC(O)CC1=CCC1C2CCC2(C)C1CCC21CCC(=O)O1 (centres undefined)	-65.5%	-3.5	u	-0.5	u	20.6µM*
CCOC(=O)c1cnc(SC)nc1N	1.5%	13.9	-3.2%	-2.8	i	u
Cc1ccccc1C(=O)NCCN1CCOCC1	-17.8%	-13.0	0.581µM*	-20.2	i	u
CN(c1ccccc1)S(=O)(=O)c1ccc(C(=O)Nc2nnc(-c3ccco3)o2)cc1	20.6µM*	x	2.7%	3.2	u	u
COC(=O)c1cc(C(=O)Nc2nnc(C3CC3)s2)cc([N+](=O)[O-])c1	-4.4%	8.0	u	-1.8	i	i
CCC(NC(=O)c1ccc2nc(Cc3ccc(OC)cc3)oc2c1)c1ccncc1 (centres undefined)	-15.8%	-104.7*	u	12.4	u	i
O=S(=O)(c1ccc(SCc2ccc(Br)cc2)nc1)N1CCCCC1	-15.9%	-11.5	11.1%	2.4	i	u
CCOCCCNCc1ccc(OC)cc1	1.2%	-40.4	0.6%	33.8	i	i
NC(=S)N=Nc1c(O)n(CCCl)c2ccc(Cl)cc12	12.7%	-5.5	-2.6%	-3.3	u	13µM*
CCCC[C@H]1COCCS(=O)(=O)N1Cc1ccc(F)cc1	-8.8%	-10.2	0.5%	-5.8	u	u
CC(=O)N/N=C/c1c(C)[nH]n(-c2ccccc2)c1=O	25.6%	5.8	-7.9%	5.9	i	u
CNc1nc(-c2ccccn2)nnc1-c1ccccc1	-4.4%	10.1	u	-2.7	u	i
Cc1ccc(NC(=O)CCN2C(=O)NC3(CCCC3)C2=O)cc1	-328.7%	4.5	-6.1%	2.7	i	i
